This is a sample that favours compounds with a hit; in the whole collection about 2.2% have one here.
CCT chaperon mod = modulators of cytosolic chaperonin (CCT/TRiC) activity | purified chaperonin ATPase assay, HTRF ADP detection, 30 min | activity change, % (no concentration beside the values), hits read low | 0.3% of 360,000 active | AID 651819; in the data active = activity change below about -30%; also: % is scaled to controls: 0 for no effect and ±100 for the full control effect
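We incubate TRiC, 40 or 20 nM final, with library compounds at 76 uM and 10 uM ATP for 30 min at 37 °C. ADP formed is detected with Transcreener HTRF reagents after 30 min at room temperature.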
uPA surface inh = blocks generation of uPA at the cell surface. AID 540303. Potency, µM (top dose mostly 38.3 µM), inactives show at the highest dose activity change, negative = inhibition, actives largely listed as inhibitors. cell surface uPA generation assay, qHTS. 0.31% of 330,000 active; active = well fitted inhibition curve with a large enough effect; inconclusive = small, poorly fitted or top-dose-only effect; inactive = no such curve, though single readings can be large or run the other way; tested in mouse RAW 264.7 cells; also: potency is read from the fitted curve at half-maximal effect; % is scaled to controls: 0 for no effect and ±100 for the full control effect; nearly all actives have a fitted effect of over 55% in size
GLP-1R inv ag = GLP-1 receptor (human) inverse agonism. P43220. HEK293 GLP-1R CRE-luciferase, luminescence, 24 h; GLP-1R form is constitutively active. AID 624417. 1.6% of 410,000 active. Potency, µM (highest dose often 38.3 µM), for inactives: at the top dose activity change, negative = inhibition, usual class: inhibitors; also: potency is read from the fitted curve at half-maximal effect; % is scaled to controls: 0 for no effect and ±100 for the full control effect; nearly all actives have a fitted effect of over 55% in size
Target sequence (P43220 whole entry, looked up): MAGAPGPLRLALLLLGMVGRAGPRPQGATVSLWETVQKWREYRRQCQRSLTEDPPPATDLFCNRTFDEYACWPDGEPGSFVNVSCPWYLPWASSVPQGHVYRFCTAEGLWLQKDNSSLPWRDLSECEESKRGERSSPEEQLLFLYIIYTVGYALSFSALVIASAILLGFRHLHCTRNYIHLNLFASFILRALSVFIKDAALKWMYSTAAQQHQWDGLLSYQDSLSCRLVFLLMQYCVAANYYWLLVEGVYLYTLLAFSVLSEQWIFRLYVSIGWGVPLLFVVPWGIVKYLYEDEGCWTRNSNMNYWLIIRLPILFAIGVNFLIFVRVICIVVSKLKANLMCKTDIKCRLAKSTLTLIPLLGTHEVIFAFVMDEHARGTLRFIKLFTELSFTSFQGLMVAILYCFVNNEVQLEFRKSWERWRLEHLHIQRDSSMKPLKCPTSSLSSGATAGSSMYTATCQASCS
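Using stably transfected HEK293 (constitutively active GLP-1R, cAMP-luciferase reporter), compounds were incubated 24 hr and luciferase measured by luminescence.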
MmCpn inh = inhibitors of Methanococcus maripaludis chaperonin TRiC (MmCpn) | 0.031% of 330,000 active | purified Mm-Cpn ATPase, ADP Transcreener TR-FRET | Potency, µM (doses to about 76.9 µM), for inactives: at the highest dose activity, negative = inhibition, usual class: inhibitors; also: potency is read from the fitted curve at half-maximal effect; % is scaled to controls: 0 for no effect and ±100 for the full control effect; nearly all actives have a fitted effect of over 80% in size
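Purified archaeal Mm-CPN (25nM final) preincubated 10 min at 37degC with compound, then 10uM ATP for 30 min at 37degC; ADP measured by HTRF Transcreener TR-FRET; buffer 30 mM TRIS pH 7.4, 100mM KCl, 5mM MgCl2, 1mM DTT.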
HEK293 tox = cytotoxic in the GLP-1 receptor inverse agonist counter-screen. Potency, µM (series often up to 38.3 µM), without a hit: at the top dose activity change, negative = inhibition, most hits filed as inhibitors. HEK293 cAMP-luciferase reporter cells, luminescence, 24 h. 0.13% of 410,000 active. AID 624418;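 also: loss of luciferase light is scored as toxicity; potency is read from the fitted curve at half-maximal effect; % is scaled to controls: 0 for no effect and ±100 for the full control effect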
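Step one: seed cells (200 cells/uL, DMEM with 10% Nu serum, 1% pen-strep). Step two: 12-hour incubation at 37 deg C. Step three: pin 23 nL compound, incubate 24 hr. Step four: add luciferase reagent, read luminescence 12 min later.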
GLP-1R agonist = activates the human GLP-1 receptor; P43220; HEK293 GLP-1R CRE-luciferase, luminescence, 4-6 h; cells express a hypersensitive GLP-1R form; Potency, µM (series often up to 45.6 µM), for inactives: at the top dose activation, most hits filed as activators; 0.007% of 380,000 active; AID 624172; also: potency is read from the fitted curve at half-maximal effect; % of control where 0% means no effect
* = called active by the depositor; ? = inconclusive; . = not tested or not shown; [ ] = another dose, or the depositor's remark. Unless noted, calls follow the shape of the dose curve; as a rule, active = well fitted curve in the direction sought with a large enough effect; inconclusive = small, poorly fitted or top-dose-only effect, or another doubt; inactive = no such curve, though single readings can be large; an effect the other way counts as inactive or inconclusive.

SMILES	CCT chaperon mod	uPA surface inh	GLP-1R inv ag	MmCpn inh	HEK293 tox	GLP-1R agonist
Clc1ccc(CN2C3=NCCCN3c3ccccc32)c(Cl)c1	-1.2	-5.3%	8.91µM*	-23.2%	-29.1%	3.4%
COc1ccc(N(CC(=O)Nc2nccs2)S(=O)(=O)c2c(C)[nH]c(=O)[nH]c2=O)cc1	-37.3*	4.9%	3.2%	2.4%	4.2%	-6.7%
COc1cccc(CNC(=O)c2c(C)oc3nc(C)nc(N4CCOCC4)c23)c1	.	.	-7.9%	.	2.7%	.
COc1ccc(-n2ncc3c(N4CCCCC4)ncnc32)cc1	-3.1	1.26µM*	-84.7%	-1.9%	-3.6%	-11.2%
CCn1cc(/C=N\NC(=O)Cc2ccc([N+](=O)[O-])cc2)c(C)n1	-38.9*	-0.9%	8.6%	-4.7%	-1.4%[1.53 µM]	1.1%
CCOc1ccc(CCNS(=O)(=O)c2cc(Br)cc3c2N(C(C)=O)CC3)cc1OCC	.	.	48.3%	.	6.3%	.
Cc1onc(C(=O)N2CCN(C(c3ccccc3)c3ccccc3)CC2)c1[N+](=O)[O-]	0.6	10µM*	?	-1.2%	-4.7%	-4.6%
Cc1cc(C)cc(-n2c(SCC(=O)Nc3ccccc3F)nc3c(oc4ccccc43)c2=O)c1	.	.	-6.1%	.	2.1%	.
Cc1ccc(NC(=O)CN(C)Cc2cccs2)cc1Cl	0.5	0.7%	?	2.1%	3.2%	23.2%
CN(C)CCCN(Cc1ccccc1)C(=S)Nc1ccc(OC(F)F)cc1	-53.9*	5.2%	?	-0.9%	-0.3%	-14.2%
CC1=NN(C(=O)CSCc2ccccc2)C(O)(c2ccc(Cl)cc2)C1 (centres undefined)	0.8	0.2%	?	-4.7%	17.4%	-4.3%
COc1ccc(CCN2C(=O)CN(C3CCC(C)CC3)C(=O)C2c2ccc(OC(C)C)c(OC)c2)cc1OC (centres undefined)	.	.	11.2%	.	-9.8%	.
CCc1ccc(/C=C2\SC(=S)N(CCCC(=O)N3CCN(C)CC3)C2=O)cc1	0.4	.	10µM*	.	?	2.4%
Cc1ccc(OCC(=O)N2N=C(C(F)(F)F)CC2(O)C(C)(C)C)cc1C (centres undefined)	-3.5	-8.3%	-56.5%	-1.2%	-27.6%	-1.7%
O=C(OCc1ccccc1)N(CCF)c1cn(Cc2ccccc2)c(=O)n(Cc2ccccc2)c1=O	-1.6	8.6%	10µM*	.	-3.3%	17.8%
Cc1ccc(-c2cnc3c(Nc4cccc(OC(F)(F)C(F)F)c4)nccn23)cc1	-4.1	.	?	.	-10.1%	1.8%
O=C(COC(=O)/C=C/C(=O)N1CCN(c2ccccc2)CC1)NC(c1ccccc1)c1ccccc1	-2.8	6.31µM*	-21.1%	1.5%	-2.8%	-3.5%
CCC(=O)Nc1cccc(-c2ccc(N3CCC(C)CC3)nn2)c1	-3.8	?	-12.5%	-0.1%	-6.2%	-6.1%
CC(C)(C)NC(=O)C(c1ccccc1)n1c(=O)c(-c2ccccc2)nc2ccccc21 (centres undefined)	.	.	11.2µM*	.	-1.7%	.
Cc1cc(OCC(=O)NCCCN(C)C)cc(C)c1Br	-0.7	0.2%	2.82µM*	1.9%	13.6%	0.5%
CCOC(=O)c1ccn(-c2nc(-c3cccc(OC)c3)cc(C(F)(F)F)n2)n1	.	.	?	.	-2.0%	.
Cc1ccnc(NC(=O)c2cc3ccccc3o2)c1	0.0	2µM*	5.62µM*	-7.7%	5.8%	-21.8%
O=C(c1ccc(CN2CCc3ccccc3C2)cc1)N1CCN(c2ccc(F)cc2)CC1	5.0	-9.0%	2µM*	.	-28.3%	-0.4%
Cc1ccc(CSc2ccc3nnc(-c4cccnc4)n3n2)cc1	2.4	-10.7%	88.0%	-1.5%	2.3%	10.7%
CCn1nc(C(=O)Nc2nc(-c3ccccn3)cs2)c2ccccc2c1=O	-0.4	3.9%	?	-2.1%	?	-2.0%
SMILES	CCT chaperon mod	uPA surface inh	GLP-1R inv ag	MmCpn inh	HEK293 tox	GLP-1R agonist
COc1ccc(OC)c(CCNC(=O)CCc2cn(Cc3cc(C)ccc3C)c3ccccc23)c1	.	.	?	.	-5.4%	.
CC(C)(C)Cc1nnc(NC(=O)c2ccco2)s1	-75.7*	-20.4%	10.0%	-0.9%	5.7%	-5.0%
Cc1cccc(C2c3[nH]c4ccccc4c3CCN2C(=O)CN2CCOC2=O)n1 (centres undefined)	-8.7	-0.2%	-21.2%	-0.1%	-11.5%	6.1%
Cc1ccc(S(=O)(=O)Nc2cccc(C(=O)NCC3(N4CCCCC4)CCCCC3)c2)cc1F	-0.3	1.7%	11.2µM*	-2.1%	-26.5%	14.3%
CCOc1ccc2oc(C(=O)NC3CC(C)(C)NC(C)(C)C3)c(C)c2c1	-2.7	-17.3%	10µM*	-3.5%	1.3%	-0.8%
O=C(OCCOc1ccc(Cl)cc1)c1cc(S(=O)(=O)N2CCCCC2)ccc1N1CCOCC1	-4.0	?	10µM*	.	-3.7%	16.7%
CC(C)c1cc(C(=O)NC(C)c2ccccc2)no1 (centres undefined)	.	.	1.5%	.	-10.3%	.
CCC(Oc1ccc(F)cc1)C(=O)Nc1c(C(=O)c2ccc(C)cc2)oc2ccccc12 (centres undefined)	.	.	-7.1%	.	0.7%	.
O=C(CSc1nnc(-c2ccc(Cl)cc2)n1Cc1ccco1)NCc1ccc2c(c1)OCO2	-1.1	1.8%	10µM*	.	-14.7%	-2.8%
O[C@@H]1CO[C@H]2[C@@H]1OC[C@@H]2O	.	.	.	.	.	-1.0%
CCCn1nc(C(=O)Nc2nc(-c3ccccn3)cs2)c2ccccc2c1=O	0.4	?	?	-21.1%	5.01µM*	-4.7%
CCc1ccc(CNC(=O)c2c3c(nc4ccccc24)C(=O)N(C2CCCCC2)C3)cc1	.	.	?	.	1.9%	.
O=C(Cc1ccc(Cl)cc1)c1c[nH]c(C(=O)NCc2cccnc2)c1	0.4	7.8%	2.82µM*	0.8%	?	-7.5%
Cc1cc(C)c2c(c1)c(C)cc1nnc(SCC(=O)c3ccccc3)n12	.	.	1.1%	.	0.4%	.
O=C(NCCN1C(=O)S/C(=C\c2ccc(Cl)cc2Cl)C1=O)C1=COCCO1	-3.4	?	?	0.8%	-21.0%	8.1%
CCCC(=O)OC/C(O)=C(\C#N)c1nc2ccccc2[nH]1	-1.4	6.0%	?	-4.4%	10µM*	8.4%

Compound activity from PubChem.
